In ChEMBL document CHEMBL3988442, “University of Dundee, Small-Polar-MMV Screening Library” (2021) one finds Percent Effect data, which are given here for eleven compounds.

What all share (parameters): scale not given: direction of the effect not stated beside the values
In test [1] the target is Protein translocase subunit SecA (Escherichia coli (strain K12)) (UniProt P10408). Nature of the test: Assay to Identify E. coli SecA ATPase Inhibitors. The format is functional. To be noted: 30 µM.
Test [2] concerns the target T1, Ubiquitin-activating enzyme e1, putative (Leishmania donovani (strain BPK282A1)) (UniProt E9BSI1).
T1 sequence (whole entry): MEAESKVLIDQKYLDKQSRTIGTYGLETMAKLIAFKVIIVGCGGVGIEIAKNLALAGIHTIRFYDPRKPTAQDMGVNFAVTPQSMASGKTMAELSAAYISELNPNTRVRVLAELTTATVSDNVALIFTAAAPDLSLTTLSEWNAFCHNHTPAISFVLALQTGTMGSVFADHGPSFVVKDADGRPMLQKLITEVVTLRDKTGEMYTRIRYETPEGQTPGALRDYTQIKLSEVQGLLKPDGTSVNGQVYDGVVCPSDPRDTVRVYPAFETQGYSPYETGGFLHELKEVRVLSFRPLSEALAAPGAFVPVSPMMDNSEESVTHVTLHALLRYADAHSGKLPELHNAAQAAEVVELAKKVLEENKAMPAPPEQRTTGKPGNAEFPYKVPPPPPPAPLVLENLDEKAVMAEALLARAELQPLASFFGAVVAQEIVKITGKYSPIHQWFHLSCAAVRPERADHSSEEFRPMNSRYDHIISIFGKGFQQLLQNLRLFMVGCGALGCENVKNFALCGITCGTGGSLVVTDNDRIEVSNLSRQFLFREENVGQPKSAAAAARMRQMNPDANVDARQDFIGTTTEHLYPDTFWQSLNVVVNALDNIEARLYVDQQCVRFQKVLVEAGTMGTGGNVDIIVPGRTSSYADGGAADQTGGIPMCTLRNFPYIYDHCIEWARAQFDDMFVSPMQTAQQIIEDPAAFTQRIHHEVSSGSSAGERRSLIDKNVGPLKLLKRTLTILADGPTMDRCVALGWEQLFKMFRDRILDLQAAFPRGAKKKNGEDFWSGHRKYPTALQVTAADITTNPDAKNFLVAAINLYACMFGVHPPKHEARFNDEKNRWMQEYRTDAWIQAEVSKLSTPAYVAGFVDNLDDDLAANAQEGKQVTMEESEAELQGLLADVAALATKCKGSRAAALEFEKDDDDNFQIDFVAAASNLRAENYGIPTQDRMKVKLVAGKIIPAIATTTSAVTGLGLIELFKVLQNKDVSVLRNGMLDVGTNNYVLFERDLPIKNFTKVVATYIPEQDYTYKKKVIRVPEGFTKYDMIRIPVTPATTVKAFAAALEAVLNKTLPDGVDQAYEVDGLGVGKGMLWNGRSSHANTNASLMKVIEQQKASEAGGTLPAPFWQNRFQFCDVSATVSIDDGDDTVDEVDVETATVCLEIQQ
Nature of the test: Leishmania donovani Ubiquitin Activating Enzyme (LdE1). It is filed as functional. To be noted: 30 µM.

Test [3] has as its target AMP-activated protein kinase, AMPK (Homo sapiens) (UniProt P54646+O43741+P54619+Q9UGJ0+Q9Y478+Q13131+Q9UGI9). Nature of the test: AMP-dependent Kinase enzyme assay. An in vitro enzyme assay that detects ADP turnover that is directly proportional to AMPK activity. This uses naive AMPK that is activated during the assay with MK-8722. To be noted: 30 µM. The format is functional.

For test [4], the target named is Sialic acid-binding Ig-like lectin 9 (Homo sapiens) (UniProt Q9Y336). Nature of the test: Hs-Siglec9 ALPHAscreen SOP 20170721. As to conditions: 10 µM. Background: In Alpha technology, singlet oxygen from a donor bead excites a nearby acceptor bead.
Chain of Sialic acid-binding Ig-like lectin 9 (Homo sapiens) (Q9Y336 whole entry): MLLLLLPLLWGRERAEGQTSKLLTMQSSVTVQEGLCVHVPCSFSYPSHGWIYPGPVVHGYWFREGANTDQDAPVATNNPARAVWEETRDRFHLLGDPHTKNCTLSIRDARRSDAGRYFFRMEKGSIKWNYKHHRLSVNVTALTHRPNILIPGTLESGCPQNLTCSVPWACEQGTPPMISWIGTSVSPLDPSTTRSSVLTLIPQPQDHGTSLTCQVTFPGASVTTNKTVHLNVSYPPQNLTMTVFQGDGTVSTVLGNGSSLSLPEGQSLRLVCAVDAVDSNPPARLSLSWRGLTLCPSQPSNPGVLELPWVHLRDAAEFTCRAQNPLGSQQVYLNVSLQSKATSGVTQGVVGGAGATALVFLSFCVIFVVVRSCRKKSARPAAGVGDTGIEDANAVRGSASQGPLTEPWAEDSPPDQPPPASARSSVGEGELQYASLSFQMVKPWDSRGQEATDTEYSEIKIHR
Test [5] concerns Trypanosoma cruzi. Nature of the test: Trypanosoma cruzi phosphomannomutase and mannose-1-phosphate guanylyltransferase assay. It is filed as functional. As to conditions: 10 µM.
The target of test [6] is T2, Arginase-2, mitochondrial (Homo sapiens) (UniProt P78540).
T2 sequence (whole entry): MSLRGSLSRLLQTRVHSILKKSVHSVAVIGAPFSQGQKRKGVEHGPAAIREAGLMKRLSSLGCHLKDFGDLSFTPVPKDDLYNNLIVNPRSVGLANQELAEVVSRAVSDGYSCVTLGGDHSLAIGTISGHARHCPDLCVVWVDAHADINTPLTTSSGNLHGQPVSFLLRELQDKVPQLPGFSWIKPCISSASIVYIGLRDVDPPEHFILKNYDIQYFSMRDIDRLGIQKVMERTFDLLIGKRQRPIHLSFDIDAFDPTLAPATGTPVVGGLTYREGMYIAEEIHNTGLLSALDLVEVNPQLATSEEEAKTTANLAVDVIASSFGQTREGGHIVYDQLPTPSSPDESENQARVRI
Nature of the test: in vitro enzyme assay to detect the production of urea directly proportional to the activity of Arginase II. Further: in the data most compounds retested in dose-response had high values. It is filed as functional. As to conditions: 33.3 µM.

Test [7] addresses T3, Proteasome subunit beta (Trypanosoma cruzi) (UniProt O96673).
T3 sequence (whole entry): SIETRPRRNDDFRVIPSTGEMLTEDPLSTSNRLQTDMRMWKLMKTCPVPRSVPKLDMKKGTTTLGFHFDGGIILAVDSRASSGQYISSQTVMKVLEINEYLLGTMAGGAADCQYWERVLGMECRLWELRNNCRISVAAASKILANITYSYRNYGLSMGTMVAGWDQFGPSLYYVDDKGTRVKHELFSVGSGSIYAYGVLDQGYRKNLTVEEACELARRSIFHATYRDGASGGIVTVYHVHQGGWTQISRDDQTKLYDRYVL
Nature of the test: Trypanosoma cruzi proteasome chymotrypsin-like activity (TcProtChymo) assay. Further: in the data most compounds retested in dose-response had high values. It is filed as functional. As to conditions: 9.37 µM.

For test [8], the species on record is Homo sapiens. Nature of the test: To identify inhibition of the IFN signalling (Jak-Stat) pathway via expression of an eGFP reporter gene under the control of an IFN-stimulated response element (ISRE) containing MxA promoter. It is filed as functional. To be noted: 30 µM.
Test [9] concerns the target T4, Tyrosyl-tRNA synthetase, putative (Trypanosoma cruzi (strain CL Brener)) (UniProt Q4DSP6).
T4 sequence (whole entry): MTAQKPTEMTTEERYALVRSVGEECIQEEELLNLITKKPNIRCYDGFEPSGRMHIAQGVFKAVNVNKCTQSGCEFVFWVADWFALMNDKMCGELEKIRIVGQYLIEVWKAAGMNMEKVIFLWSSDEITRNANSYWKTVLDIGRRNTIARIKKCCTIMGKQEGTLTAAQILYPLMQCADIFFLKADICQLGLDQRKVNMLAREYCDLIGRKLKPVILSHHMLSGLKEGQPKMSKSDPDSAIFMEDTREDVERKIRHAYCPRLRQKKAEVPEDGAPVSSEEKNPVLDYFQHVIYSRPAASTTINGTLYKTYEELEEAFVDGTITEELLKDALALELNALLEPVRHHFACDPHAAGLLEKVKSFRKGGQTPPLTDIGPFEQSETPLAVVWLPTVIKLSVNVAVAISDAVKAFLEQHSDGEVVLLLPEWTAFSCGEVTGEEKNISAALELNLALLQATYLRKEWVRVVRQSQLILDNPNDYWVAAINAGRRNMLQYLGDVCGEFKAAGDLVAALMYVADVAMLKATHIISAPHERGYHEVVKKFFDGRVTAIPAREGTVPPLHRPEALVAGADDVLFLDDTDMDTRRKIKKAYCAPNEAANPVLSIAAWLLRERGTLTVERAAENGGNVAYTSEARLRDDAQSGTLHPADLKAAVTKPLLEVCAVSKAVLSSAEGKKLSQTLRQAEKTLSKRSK
Nature of the test: Trypanosoma cruzi tyrosyl tRNA synthetase (TcYRS) _High Tyrosine SOP. Further: in the data most compounds retested in dose-response had high values. As to conditions: 30 µM. It is filed as functional.

The target of test [10] is T4, Tyrosyl-tRNA synthetase, putative (Trypanosoma cruzi (strain CL Brener)). Nature of the test: Trypanosoma cruzi tyrosyl tRNA synthetase (TcYRS) SOP. The format is functional. As to conditions: 30 µM.
The target in test [11] is Chromo domain-containing protein 1 (Saccharomyces cerevisiae (strain ATCC 204508 / S288c) (Baker's yeast)) (UniProt P32657). Nature of the test: ScCHD-1 Enzyme Inhibition Assay. Further: in the data most compounds retested in dose-response had high values. As to conditions: 30 µM. The format is functional.
Chain of Chromo domain-containing protein 1 (Saccharomyces cerevisiae (strain ATCC 204508 / S288c) (Baker's yeast)) (P32657 whole entry, the tested form may be a part): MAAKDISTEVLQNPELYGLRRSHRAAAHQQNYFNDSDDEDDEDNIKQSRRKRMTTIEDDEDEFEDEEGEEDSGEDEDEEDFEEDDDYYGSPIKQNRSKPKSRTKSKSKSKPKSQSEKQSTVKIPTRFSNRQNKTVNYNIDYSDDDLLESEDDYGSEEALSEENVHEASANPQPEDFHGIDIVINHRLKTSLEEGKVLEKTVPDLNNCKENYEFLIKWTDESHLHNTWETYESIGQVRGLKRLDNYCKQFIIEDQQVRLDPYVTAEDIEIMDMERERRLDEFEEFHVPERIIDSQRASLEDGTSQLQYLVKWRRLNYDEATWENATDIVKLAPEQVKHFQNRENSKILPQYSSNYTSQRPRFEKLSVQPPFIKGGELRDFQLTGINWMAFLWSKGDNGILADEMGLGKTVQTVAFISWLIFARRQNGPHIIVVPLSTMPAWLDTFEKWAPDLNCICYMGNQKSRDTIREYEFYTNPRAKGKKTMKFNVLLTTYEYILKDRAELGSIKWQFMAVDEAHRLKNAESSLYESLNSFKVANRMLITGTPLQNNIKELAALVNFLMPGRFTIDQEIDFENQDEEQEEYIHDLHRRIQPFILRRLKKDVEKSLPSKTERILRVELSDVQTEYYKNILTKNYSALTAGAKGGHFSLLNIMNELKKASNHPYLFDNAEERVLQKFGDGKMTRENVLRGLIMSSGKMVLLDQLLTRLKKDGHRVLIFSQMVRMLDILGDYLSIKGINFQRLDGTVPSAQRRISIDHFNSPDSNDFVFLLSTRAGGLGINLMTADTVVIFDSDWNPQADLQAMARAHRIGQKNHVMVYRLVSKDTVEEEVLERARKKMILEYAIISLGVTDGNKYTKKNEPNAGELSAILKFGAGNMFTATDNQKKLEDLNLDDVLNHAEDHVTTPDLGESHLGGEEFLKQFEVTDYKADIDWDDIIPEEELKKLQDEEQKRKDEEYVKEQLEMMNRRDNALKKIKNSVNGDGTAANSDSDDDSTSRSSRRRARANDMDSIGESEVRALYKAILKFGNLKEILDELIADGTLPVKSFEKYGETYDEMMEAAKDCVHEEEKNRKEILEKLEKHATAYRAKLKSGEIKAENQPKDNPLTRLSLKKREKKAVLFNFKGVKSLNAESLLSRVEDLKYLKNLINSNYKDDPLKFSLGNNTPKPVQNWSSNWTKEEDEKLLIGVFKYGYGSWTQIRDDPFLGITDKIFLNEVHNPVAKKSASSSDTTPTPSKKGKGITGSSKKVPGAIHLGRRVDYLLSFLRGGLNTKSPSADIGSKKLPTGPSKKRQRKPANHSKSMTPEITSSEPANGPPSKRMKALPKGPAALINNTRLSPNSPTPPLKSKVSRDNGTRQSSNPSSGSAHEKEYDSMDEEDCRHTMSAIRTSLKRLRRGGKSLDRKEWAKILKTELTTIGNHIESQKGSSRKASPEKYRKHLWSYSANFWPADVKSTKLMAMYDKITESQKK

Structures are written as SMILES. For some of these results: Results with a measured potency or affinity are listed apart.

Chain of Protein translocase subunit SecA (Escherichia coli (strain K12)) (P10408 whole entry): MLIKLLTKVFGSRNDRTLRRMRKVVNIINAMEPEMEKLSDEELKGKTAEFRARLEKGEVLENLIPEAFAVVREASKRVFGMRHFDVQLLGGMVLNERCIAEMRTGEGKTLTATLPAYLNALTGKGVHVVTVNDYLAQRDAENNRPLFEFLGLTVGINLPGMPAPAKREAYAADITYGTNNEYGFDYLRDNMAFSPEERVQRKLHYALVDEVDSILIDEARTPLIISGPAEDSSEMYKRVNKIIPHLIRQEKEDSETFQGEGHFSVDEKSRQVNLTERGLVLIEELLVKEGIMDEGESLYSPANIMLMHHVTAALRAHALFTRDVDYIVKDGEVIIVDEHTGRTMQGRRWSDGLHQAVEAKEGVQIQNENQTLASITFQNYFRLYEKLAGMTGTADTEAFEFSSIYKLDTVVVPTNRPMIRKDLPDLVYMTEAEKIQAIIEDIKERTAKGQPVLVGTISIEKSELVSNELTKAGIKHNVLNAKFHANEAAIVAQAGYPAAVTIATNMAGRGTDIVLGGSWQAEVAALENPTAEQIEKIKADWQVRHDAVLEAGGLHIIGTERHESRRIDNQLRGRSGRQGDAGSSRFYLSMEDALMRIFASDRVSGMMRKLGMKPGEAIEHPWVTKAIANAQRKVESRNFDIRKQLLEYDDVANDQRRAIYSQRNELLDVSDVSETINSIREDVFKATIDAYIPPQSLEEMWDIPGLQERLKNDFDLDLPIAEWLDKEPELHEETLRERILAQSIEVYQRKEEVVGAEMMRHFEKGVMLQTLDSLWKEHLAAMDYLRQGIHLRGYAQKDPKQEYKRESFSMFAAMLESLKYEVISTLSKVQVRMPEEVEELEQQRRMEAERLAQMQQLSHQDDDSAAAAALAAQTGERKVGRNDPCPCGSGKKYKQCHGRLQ

As to `Cc1nc(CN2CCn3cc(CNC(=O)C4CCC4)nc3C2)cs1`, the Percent Effect is -1.94% in test [1]; 13.3% in [2]; -0.557% in test [3]; 6.49% in test [4]; 4.63% in test [5]; -45.3% in test [6]. The Percent Effect in test [7] was 24.1%; in [8], -2.13%; in test [9], 9.38%; in [10], 27.5%; in [11] it was -8.63%.
Consider `CSc1sc(NC(=O)Cc2c(C)nc(C)[nH]c2=O)nc1C`, for which the Percent Effect in test [1] is -6.26%; in [2], 7.89%; in test [3], -7.94%; in [4], 7.61%; in test [5], 5.83%; in [6], -2.68%. The Percent Effect in test [7] is 6.18%; in test [8], 7.45%; in [9] it was 7.35%; in test [10], 12.2%; in test [11], -12.2%.
Consider `CC(C)NC(=O)N1CCC(n2ccc(C(F)(F)F)n2)CC1`, for which the Percent Effect in test [1] is -6.7%; in [2], 5.48%; in test [3] it was -3.52%; in [4] it was -4.66%; in test [5], -2.74%; in [6], -0.909%. The Percent Effect in [7] is 5.32%; in [8], -13.8%; in test [9], 0%; in test [10] it was 7.5%; in test [11] it was -2.82%.
Take `Cc1ccc(OCC(=O)NCC(C)C)nc1`: the Percent Effect was -6.24% in [1]; 13.7% in test [2]; -6.5% in test [3]; 6.61% in [4]; 6.94% in test [5]; 1.2% in test [6]. Further, the Percent Effect in [7] is 4.37%; in [8] it was 1.54%; in test [9], 8.33%; in test [10], 11.1%; in [11] it was -8.95%.
Regarding `COc1ccc(CN(C)C(=O)CCc2c(C)nc(C)[nH]c2=O)cc1OC`, the Percent Effect in [1] is -2.11%; in test [2], 6.94%; in [3] it was -3.92%; in [4], 5.86%; in [5], 5.15%; in test [6], 0%. Besides, the Percent Effect in [7] was 20.2%; in test [8], -1.63%; in test [9] it was 7.37%; in [10], 12.8%; in test [11], -3.31%.
On to `COCC1c2c(cnn2CC2CC2)CCN1Cc1nccs1` (stereo unspecified), for which the Percent Effect was -2.49% in test [1]; 13.3% in test [2]; -1.8% in test [3]; 5.98% in test [4]; -4.05% in [5]; -26% in [6]. Besides, the Percent Effect is 12.1% in test [7]; -5.9% in test [8]; 4.17% in test [9]; 20% in [10]; -6.08% in test [11].
Turning to `Cc1ccc(C(=O)N2CCn3cc(CN(C)Cc4ccco4)nc3C2)o1`, the Percent Effect was 2.2% in [1]; 0% in test [2]; 3.27% in [3]; 0.0829% in test [4]; -4.24% in test [5]; 3.23% in [6]. The Percent Effect in [7] is 3.13%; in test [8] it was 0.489%; in test [9], 1.06%; in test [10], 3.85%; in [11], 105%.
As to `CC(C(=O)Nc1ccc(N2CCCC2)nc1)n1cncn1` (stereo unspecified), the Percent Effect was -5.02% in test [1]; 10.8% in test [2]; -32.5% in [3]; 18.1% in test [4]; 4.62% in [5]; -9.62% in test [6]. The Percent Effect in test [7] is 14.2%; in [8] it was 19.2%; in test [9] it was 7.39%; in [10] it was 18.5%; in test [11], -10.4%.
Take `Cc1cc(C)n(C2CCCN(C(=O)c3cnc4onc(C)c4c3)C2)n1` (stereo unspecified): the Percent Effect in test [1] is -2.86%; in test [2] it was 5.2%; in test [3] it was 2.66%; in test [4] it was 12.3%; in test [5], -1.08%; in test [6] it was 4.84%. Further, the Percent Effect in [7] was 4.77%; in test [8], 38.1%; in test [9], 1.91%; in test [10] it was 9.41%; in [11], -15.5%.
In the case of `O=c1ccc(-c2ccccc2F)nn1CCN1CCCS1(=O)=O`, the Percent Effect is -6.51% in [1]; 13.5% in test [2]; -4.96% in test [3]; 22.3% in test [4]; 6.16% in [5]; 3.72% in [6]. Besides, the Percent Effect in [7] was 1.29%; in [8] it was -2.29%; in test [9] it was 1.07%; in test [10], 8.64%; in test [11], -10.9%.
In the case of `CS(=O)(=O)N1CCC(Oc2ccc(C(=O)N3CCSCC3)cc2Cl)CC1`, the Percent Effect in test [1] was -2.47%; in [2] it was 9.72%; in test [3], 3.27%; in test [4] it was 18.5%; in test [5] it was 4.37%; in test [6] it was -2.21%. Further, the Percent Effect in test [7] was 3.86%; in test [8], 25.7%; in test [9], 3.16%; in test [10] it was 7.69%; in test [11] it was -2.42%.
